Data from PubChem BioAssay.
Active and inactive are the calls of the source. Unless noted, how the calls were made is not given here.

Tests used:
[1] = A549 cell viability effects, profiling panel, calcein-AM fluorescence, 48 h, basal (AID 1162); conditions: higher = more signal; further: test concentration not given here
[2] = adipocyte viability effects, profiling panel, cell-based, 3T3-L1 adipocytes, calcein-AM fluorescence, 48 h, basal (AID 1163); conditions: 3T3-L1 adipocytes viability, higher = more signal; further: test concentration not given here
[3] = HepG2 cell viability effects, profiling panel, calcein-AM fluorescence, 48 h, basal (AID 1164); conditions: higher = more signal; further: test concentration not given here
[4] = MM1S cell viability effects, profiling panel, calcein-AM fluorescence, 48 h, basal (AID 1165); conditions: higher = more signal;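 further: viability of MM1S multiple myeloma cells under basal unstimulated conditions; test concentration not given here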
[5] = basal RPMI8226 viability, no added stimulus, profiling panel, cell-based, calcein-AM fluorescence, 48 h, PK04 Diversity Set (AID 1166); conditions: RPMI8226 myeloma viability, higher = more signal;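 further: cells grown under basal conditions without added stimulus; test concentration not given here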
[6] = basal HepG2 mitochondrial membrane potential changes, profiling panel, cell-based, JC-1 fluorescence, 24 h, 100 nL compound (AID 1167); conditions: higher = more signal; further: test concentration not given here
[7] = basal 3T3-L1 adipocyte mitochondrial potential changes, profiling panel, cell-based, JC-1 fluorescence, 3T3-L1 adipocytes, 24 h, 100 nL compound (AID 1168); conditions: JC-1 mitochondrial fluorescence, higher = more signal, called active from +8 up or from −8 down; further: test concentration not given here
[8] = basal RPMI8226 mitochondrial membrane potential changes, profiling panel, cell-based, JC-1 fluorescence, 24 h, 100 nL compound (AID 1169); conditions: RPMI8226 myeloma, JC-1 mitochondrial potential fluorescence, higher = more signal; further: test concentration not given here
[9] = basal MM1S mitochondrial membrane potential changes, profiling panel, cell-based, JC-1 fluorescence, 24 h, 100 nL compound (AID 1170); conditions: higher = more signal; further: test concentration not given here
[10] = A549 lung cancer cell viability effects, profiling panel, resazurin fluorescence, 24 h, PK04 Diversity Set (AID 1171); conditions: higher = more signal, called active from +8 up or from −8 down; further: test concentration not given here
[11] = HepG2 liver cancer cell viability effects, profiling panel, resazurin fluorescence, 24 h, PK04 Diversity Set (AID 1172); conditions: higher = more signal; further: test concentration not given here
[12] = basal S. cerevisiae growth modulation, no modifier, primary screen, OD600, strain BY4716, 24 h, basal condition (AID 1173); conditions: OD600, 24 h, higher = more signal, called active from +8 up or from −8 down
[13] = MM1S myeloma cell viability, profiling panel, resazurin fluorescence, basal, 24 h, PK04 Diversity Set (AID 1174); conditions: higher = more signal, called active from +8 up or from −8 down;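 further: MM1S multiple myeloma cell line; test concentration not given here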
[14] = biological target: Dihydroorotate dehydrogenase (quinone), mitochondrial (Plasmodium falciparum (isolate 3D7)) (UniProt Q08210); assay: PfDHODH enzyme inhibitors, primary screen, biochemical, C-terminal His tag, absorbance 600 nm (AID 1175); conditions: DCIP absorbance 600 nm, higher = more signal, called active from +8 up or from −8 down;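 further: recombinant parasite enzyme with a five histidine tag at its C terminus; test concentration not given here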
[15] = P. aeruginosa biofilm formation inhibitors, primary screen, strain PAO1, LB-PBS medium, absorbance 600 nm (AID 1176); further: test concentration not given here; conditions: P. aeruginosa PAO1 growth/biofilm, A600, 12 h; higher = more signal
[16] = S. cerevisiae RM11-1a growth modifiers, primary screen, strain RM11-1a, OD600, basal, 24 h (AID 1177); conditions: OD600, 24 h, higher = more signal, called active from +8 up or from −8 down;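 further: cultures grown under basal conditions with no added stressor; test concentration not given here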
[17] = E. coli acrAB mutant growth effects, primary screen, E. coli filamentation inducers, strain DRC39, OD650, 24 h (AID 1178); conditions: higher = more signal, called active from +8 up or from −8 down;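 further: growth measured as culture turbidity by optical density at 650 nm; test concentration not given here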
[18] = E. coli acrAB mutant growth effects, primary screen, E. coli filamentation inducers, strain DRC39, OD650, 48 h (AID 1179);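 further: screen aims at cell division blockers that make cells filament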; conditions: E. coli DRC39 delta-acrAB growth, higher = more signal, called active from +8 up or from −8 down
[19] = RPMI8226 myeloma cell viability, profiling panel, resazurin fluorescence, basal, 24 h, PK04 Diversity Set (AID 1180); conditions: higher = more signal;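 further: RPMI8826 multiple myeloma cell line at 5000 cells per well; test concentration not given here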
[20] = biological target: E3 ubiquitin-protein ligase XIAP (Homo sapiens) (UniProt P98170); assay: XIAP binders, primary screen, biophysical, small-molecule microarray, fluorescence 635 nm (AID 1181); conditions: small-molecule microarray binding, higher = more signal;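 further: score merges 667 nm emission and signal to noise over triplicate slides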
E3 ubiquitin-protein ligase XIAP (Homo sapiens), sequence (P98170 whole entry, looked up): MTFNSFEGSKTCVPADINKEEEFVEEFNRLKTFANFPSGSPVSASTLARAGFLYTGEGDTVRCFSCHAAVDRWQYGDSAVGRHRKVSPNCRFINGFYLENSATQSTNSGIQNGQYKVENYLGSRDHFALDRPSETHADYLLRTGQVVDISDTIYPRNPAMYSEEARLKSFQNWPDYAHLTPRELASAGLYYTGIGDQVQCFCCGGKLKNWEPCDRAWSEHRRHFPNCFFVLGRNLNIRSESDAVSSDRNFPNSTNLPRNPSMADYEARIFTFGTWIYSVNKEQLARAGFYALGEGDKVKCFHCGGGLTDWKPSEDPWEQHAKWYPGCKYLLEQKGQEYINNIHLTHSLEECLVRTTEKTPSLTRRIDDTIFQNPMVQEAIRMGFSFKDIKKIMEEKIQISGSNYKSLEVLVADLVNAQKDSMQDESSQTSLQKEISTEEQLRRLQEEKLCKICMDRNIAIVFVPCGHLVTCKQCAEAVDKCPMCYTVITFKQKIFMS

Dihydroorotate dehydrogenase (quinone), mitochondrial (Plasmodium falciparum (isolate 3D7)), sequence (Q08210 whole entry, looked up): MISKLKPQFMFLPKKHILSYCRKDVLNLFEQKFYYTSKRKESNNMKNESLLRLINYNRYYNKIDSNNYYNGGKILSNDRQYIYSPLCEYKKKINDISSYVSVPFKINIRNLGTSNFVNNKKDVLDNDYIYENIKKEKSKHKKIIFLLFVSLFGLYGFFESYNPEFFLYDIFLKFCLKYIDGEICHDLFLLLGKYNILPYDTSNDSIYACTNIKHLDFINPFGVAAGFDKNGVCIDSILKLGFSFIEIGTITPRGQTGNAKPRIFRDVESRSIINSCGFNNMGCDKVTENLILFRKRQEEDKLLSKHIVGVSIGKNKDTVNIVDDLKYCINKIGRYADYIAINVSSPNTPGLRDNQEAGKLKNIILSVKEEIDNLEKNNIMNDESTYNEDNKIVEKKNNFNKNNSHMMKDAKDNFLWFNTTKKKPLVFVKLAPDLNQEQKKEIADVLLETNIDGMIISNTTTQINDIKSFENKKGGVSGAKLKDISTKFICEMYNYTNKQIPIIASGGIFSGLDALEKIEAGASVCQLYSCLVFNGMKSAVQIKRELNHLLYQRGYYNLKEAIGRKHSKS

SMILES	z-score [1]	z-score [2]	z-score [3]	z-score [4]	z-score [5]	z-score [6]	z-score [7]	z-score [8]	z-score [9]	z-score [10]	z-score [11]	z-score [12]	z-score [13]	composite z-score [14]	z-score [15]	z-score [16]	z-score [17]	z-score [18]	z-score [19]	composite z-score [20]
COC(=O)[C@@]1(Cc2ccc(OC)cc2)[C@H]2c3cc(C(=O)N4CCCC4)n(Cc4ccc(C)o4)c3C[C@H]2CN1C(=O)c1ccccc1	-3.86	-3.17	-5.75	-3.31	-4.69	-4.45	3.65 (inactive)	-0.815	-2.9	-7.08 (inactive)	-6.47	-8.36 (active)	-9.97 (active)	-1.53 (inactive)	0.411 (inactive)	-1.57 (inactive)	0.0254 (inactive)	-0.726 (inactive)	-7.27	0.402
CCCC=C(CCC)[C@@H](NS(=O)(=O)c1cccc2cccnc12)c1ccc(C(=O)OC)cc1	-1.76	-0.0806	-1.38	0.131	-0.0956	-1.52	-0.553 (inactive)	0.907	-1.13	0.174 (inactive)	0.582	1.35 (inactive)	0.058 (inactive)	-0.0345 (inactive)	0.371 (inactive)	1.04 (inactive)	0.134 (inactive)	-0.754 (inactive)	0.0013	0.67
C[C@]12C(=O)N(CCCCCO)[C@@H]3C(=O)N(c4ccc(Cl)cc4)CC=CC31O[C@@H]1/C=C\CCCOC(=O)C12 (stereo not given in full)	-0.237	0.282	0.209	0.355	-0.376	-0.259	-0.175 (inactive)	0.109	-0.0571	-0.663 (inactive)	-0.626	-0.225 (inactive)	0.194 (inactive)	-0.841 (inactive)	-0.677 (inactive)	-0.605 (inactive)	-0.308 (inactive)	-0.175 (inactive)	-0.135	0.234
CC1=C2[C@@H](CCc3ccccc3)OB(O)C[C@@H]2[C@@H]2C(=O)C=CC(=O)[C@@H]2C1	-0.223	0.36	-0.63	-3.38	-3.64	-3.63	-1.5 (inactive)	-1.12	-2.78	-0.247 (inactive)	-0.548	-17.6 (active)	-1.06 (inactive)	-3.6 (inactive)	0.589 (inactive)	-0.055 (inactive)	-0.367 (inactive)	-0.0244 (inactive)	-1.13	0.0325
CO[C@H]1O[C@H](CO)[C@@H](OC(=O)Nc2ccc(C(F)(F)F)cc2)[C@H](OC(=O)Nc2ccccc2)[C@H]1OC(=O)Nc1ccccc1	-3.56	1.96	-5.2	-3.39	-4.45	-1.93	0.575 (inactive)	-1.27	-1.45	-6.31 (inactive)	-5.15	0.0673 (inactive)	-6.47 (inactive)	0.0214 (inactive)	-0.276 (inactive)	2.72 (inactive)	0.201 (inactive)	-1.17 (inactive)	-6.11	0.166
COC(=O)C(CC#Cc1ccc2c(c1)[C@]1(C(=O)N2)[C@H](c2ccc(OCCO)cc2)N2[C@H](c3ccccc3)[C@H](c3ccccc3)OC(=O)[C@H]2[C@@H]1C(=O)O)C(=O)OC	1.88	-0.0521	1.45	0.47	-0.247	-0.0694	0.222 (inactive)	-0.336	0.132	0.179 (inactive)	0.669	0.156 (inactive)	1.09 (inactive)	-16.3 (active)	2.28 (inactive)	1.48 (inactive)	1.29 (inactive)	1.33 (inactive)	0.749	-0.194
Cc1ccc(S[C@]2(C(=O)O)CC(=O)N(Cc3ccccc3C(F)(F)F)[C@@H]2c2ccc(CO)cc2)cc1	0.391	-0.208	0.775	-0.804	0.393	0.143	0.998 (inactive)	0.171	-0.446	0.142 (inactive)	0.44	-0.0891 (inactive)	0.478 (inactive)	0.52 (inactive)	0.127 (inactive)	0.383 (inactive)	0.232 (inactive)	1.14 (inactive)	-0.285	-0.313
O=C1O[C@H](c2ccccc2)[C@H](c2ccccc2)N2[C@H]1[C@@H](C(=O)N1CCCCCCC1)[C@]1(C(=O)Nc3ccccc31)[C@H]2c1ccc(O)cc1	0.416	0.759	0.757	-1.81	-2.71	-1.65	0.123 (inactive)	-0.536	0.385	-1.52 (inactive)	-0.642	-0.147 (inactive)	-2.64 (inactive)	0.64 (inactive)	0.995 (inactive)	0.767 (inactive)	-0.328 (inactive)	-0.128 (inactive)	-2.73	2.57
COc1ccc([Si](C)(C)[C@H]2[C@H](CC(=O)N3CCC[C@H]3CO)O[C@@]3(C(=O)N(Cc4ccc(N5C(=O)c6cccc7cccc5c67)cc4)c4ccccc43)[C@@H]2C)cc1	-0.706	0.867	-0.154	-2.87	-4.2	2.16	1.44 (inactive)	-1.1	0.28	-1.28 (inactive)	-1.83	0.147 (inactive)	-1.61 (inactive)	-1.84 (inactive)	0.189 (inactive)	1.02 (inactive)	-0.788 (inactive)	-0.848 (inactive)	-1.16	-0.392
